From PubChem BioAssay
TIM10 inh = inhibits growth of TIM10 yeast strain; S. cerevisiae TIM10 strain growth, BacTiter-Glo luminescence, 24 h; inhibition, % at 10 µM; 330,000 compounds, 1.4% hits;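 active = inhibition of 40% or more at the single tested concentration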;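 also: wild-type TIM10 isogenic control strain grown at permissive 25 °C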
V-ATPase pHluor = regulators of yeast V-ATPase proton transport; S. cerevisiae, pHLuorin cytosolic pH fluorescence; response, % at 10 µM; 350,000 compounds, 0.37% hits; AID 504577; in the data active = response mostly above about 7.3%, no sharp cut-off; inactive = mostly below about 5.4%; also: actives read high
PfHsp90 set2 = inhibits growth of yeast expressing Plasmodium falciparum Hsp90. 310,000 compounds, 0.32% hits. inhibition, % at 9.4 µM. S. cerevisiae expressing PfHsp90, BacTiter-Glo ATP, 48 h; yeast lacking PDR1 and PDR3 efflux regulators;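 active = every replicate shows inhibition above about 80%, whatever the replicate mean, limit read from the data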
tim10-1 inh = inhibits growth of tim10-1 mutant yeast. S. cerevisiae tim10-1 ts strain growth, BacTiter-Glo, 24 h. inhibition, % at 20 µM. 330,000 compounds, 2.2% hits. AID 463190;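 active = inhibition of at least 40%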;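 also: mutant grown at 25 °C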
tim23-1 inh = inhibits growth of tim23-1 mutant yeast; S. cerevisiae tim23-1 growth, BacTiter-Glo luminescence, 24 h; inhibition, % at 20 µM; 330,000 compounds, 1.3% hits; AID 463212;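 active = growth inhibition of the mutant yeast at or above 50%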;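 also: temperature-sensitive mutant grown at 25 °C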
tim10-1 confirm = tim10-1 yeast growth inhibition, confirmed | 7,400 compounds, 56% hits | S. cerevisiae tim10-1 ts strain growth, BacTiter-Glo, 24 h | inhibition, % at 20 µM | shares compounds with tim10-1 inh;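 active = inhibition of yeast growth at or above a set limit in either of two repeat tests at 20 µM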;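 also: tim10-1 mutant grown at permissive 25 °C to find synthetic lethal compounds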
Of the large screens only hits and unclear results are named; the others gave an inactive call (follow-up assays come after a bar, where shown). This is a sample that favours compounds with a hit; in the whole collection about 3.7% have one here.

O=C(NC1CCCCC1)C(c1cccs1)N(Cc1cccs1)C(=O)c1cccs1 (stereo unspecified)	tim10-1 inh 45 | tim10-1 confirm 26
CN1CCN(C(=O)/C(=C\c2ccccc2)c2ccccc2)CC1	none
N/C(=N\OC(=O)c1cccc(Cl)c1)c1ccccn1	tim10-1 inh 45 | tim10-1 confirm 33
CN1CCN(S(=O)(=O)c2cccc(C(=O)Nc3nccs3)c2)CC1	none
O=c1cc(Cl)nc2ccccn12	none (no result: TIM10 inh, tim10-1 inh, tim23-1 inh)
Cc1cc(Cl)cc(Cl)c1OCC(=O)NCc1ccco1	tim10-1 inh 50 | tim10-1 confirm 40
COc1ccc(C(=O)n2cc(C(=O)c3cc(C)ccc3O)cn2)cc1	none
O=C(O)c1ccccc1SC1CC(=O)N(c2ccccc2)C1=O (stereo unspecified)	none
Cc1cc(OCc2cc(C(=O)N(C)C(C)c3ccccn3)no2)cc(C)c1Cl (stereo unspecified)	tim10-1 inh 41 | tim10-1 confirm inactive
Cc1c(-c2ccccc2)sc(Br)c1C(=O)N1CCOCC1	tim10-1 inh 47.8 | tim10-1 confirm inactive
CCOC(=O)C1CCCN(C(=O)/C=C/c2ccc(Cl)cc2)C1 (stereo unspecified)	tim10-1 inh 41 | tim10-1 confirm inactive
CC1(C)CN=c2s/c(=C\c3ccc(Cl)cc3)c(=O)n2C1	tim10-1 inh 41 | tim10-1 confirm inactive
CC(C)(C)C1C=C(Sc2ccccc2)C(=O)O1 (stereo unspecified)	tim10-1 inh 44 | tim10-1 confirm 35
N#CCS(=O)(=O)c1ccccc1	none
C[C@H](CO)N1C[C@H](C)[C@@H](CN(C)Cc2cccc(C(F)(F)F)c2)OCc2cnnn2CCCC1=O	none (no result: TIM10 inh, PfHsp90 set2, tim10-1 inh, tim23-1 inh)
CCCOc1ccc(N2C(=O)CC(N3CCC(O)(c4cccc(C(F)(F)F)c4)CC3)C2=O)cc1 (stereo unspecified)	tim10-1 inh 56 | tim10-1 confirm 47
CC(NC(=O)c1ccco1)C(c1cccs1)N1CCN(c2ccc(F)cc2)CC1 (stereo unspecified)	tim10-1 inh 47 (no result: V-ATPase pHluor) | tim10-1 confirm inactive
COCCn1c(N)c(C(=S)NC(=O)c2cccs2)c(=O)[nH]c1=O	none
CNCCCOc1ccc(Cl)cc1C(C)(C)C	tim10-1 inh 41 | tim10-1 confirm inactive
C/C(=N\OC(=O)NC(C)C)c1sc(-c2ccc(Cl)cc2)nc1C	tim10-1 inh 45 | tim10-1 confirm 42
Cc1ccc(C(=O)O/N=C(\N)c2ccccn2)c(C)c1	tim10-1 inh 54 | tim10-1 confirm 63
CCCc1nc2oc3cc(OC)ccc3c(=O)c2c(=O)n1CCc1ccccc1	none
Cc1ccc(S(=O)(=O)N2CCCCCC2)cc1C(=O)NCc1ccccn1	none
Cc1ccc(-c2[nH]nc3c2C(C)C(C#N)=C(N)O3)cc1 (stereo unspecified)	tim10-1 inh 40 | tim10-1 confirm 32
CC1(C)CC(NC(=O)c2cc(COc3cccc(C(F)(F)F)c3)on2)CCO1 (stereo unspecified)	tim10-1 inh 48 | tim10-1 confirm inactive
CN(C)CCCN(C(=O)c1ccc(S(=O)(=O)N2CCc3ccccc3C2)cc1)c1nc2c(F)cc(F)cc2s1	tim10-1 inh 42 | tim10-1 confirm 35
Cc1ccc(C(=O)N/C(=C\c2cn(S(=O)(=O)N(C)C)c3ccccc23)C(=O)NCCCN2CCOCC2)cc1	none
COc1ccc(C(=O)O/N=C(\N)c2ccc(Cl)cc2)cc1	tim10-1 inh 44.2 | tim10-1 confirm 46.4
CC(=O)c1ccc(OCC(=O)N(C)CC(=O)Nc2ccc(N3CCOCC3)cc2)cc1	none
O=C1CC(/C=C/c2ccccc2)=Nc2ccccc2N1	none
COc1ccc(Cn2cccc(NC(=O)Nc3cccc(OC)c3)c2=O)cc1	none
Cc1ccc(-c2nc(-c3cccnc3)no2)cc1	none
O=C(O)c1nnn(-c2ccc(F)cc2F)c1-c1ccccc1	none
O=c1[nH]cc(S(=O)(=O)N2CCN(c3cccc(Cl)c3)CC2)c(=O)[nH]1	none
O=S(=O)(NCc1ccc2c(c1)OCO2)c1cccc(F)c1	none
Cc1ccc(OCC(O)CN2CCC(Cc3ccccc3)CC2)c(C)c1 (stereo unspecified)	none
O=C(COc1ccc(Cl)cc1Cl)N/N=C/C1CC=CCC1 (stereo unspecified)	none
COc1ccc(Cc2nnc(SCC(=O)Nc3ccccc3)[nH]c2=O)cc1	none (no result: PfHsp90 set2)
Cc1cccc(NC(=O)c2cc(-c3ccco3)nc3ccccc23)n1	tim10-1 inh 41 | tim10-1 confirm inactive
CCOC(=O)c1ccc(S(=O)(=O)N2CCN(CC(=O)NC(=O)NC3CCCCC3)CC2)cc1	tim10-1 inh 44 | tim10-1 confirm inactive
Cc1ccc(C(=O)c2oc3ccc(Cl)cc3c2NC(=O)CN2CCN(C)CC2)cc1	tim10-1 inh 49 | tim10-1 confirm inactive
CC(C)c1ccc(S(=O)(=O)N2CCN(C(=O)C3CCN(C(=O)c4ccc(F)cc4)CC3)CC2)cc1	none
COc1cc(C)c(NC(=S)Nc2ccc(Cl)c(Cl)c2)cc1OC	tim10-1 inh 45 | tim10-1 confirm inactive
COc1cc(OC)cc(C(=O)Nc2cccc(NC(=O)c3cccs3)c2)c1	none (no result: TIM10 inh, PfHsp90 set2, tim10-1 inh, tim23-1 inh)
Cn1c(=O)c2c(nc(N/N=C/c3cccs3)n2Cc2ccccc2)n(C)c1=O	none
Cc1cc(C)n2nc(SCc3c(F)cccc3Cl)nc2n1	tim10-1 inh 48 | tim10-1 confirm 33
Cc1ccc(C(=O)N/N=C(/CC(=O)c2cccs2)C(F)(F)F)cc1	tim10-1 inh 47 | tim10-1 confirm 29
CCOc1ccc2nc(NCCNC(=O)c3cc(OC)c(OC)c(OC)c3)c(C#N)cc2c1	none
CCOC(=O)C1Nc2c(cc(C(F)(F)F)cc2[N+](=O)[O-])C2c3ccccc3CC12 (stereo unspecified)	none
O=C(c1ccc(Cl)cc1)N1CCOc2ccccc21	none (no result: TIM10 inh, tim10-1 inh, tim23-1 inh)
O=C(NCCS(=O)(=O)N1CCN(c2ccc(F)cc2)CC1)C12CC3CC(CC(C3)C1)C2	tim10-1 inh 42 (no result: PfHsp90 set2) | tim10-1 confirm inactive
CCCC(=O)Nc1nc2ccc(OCC)cc2s1	tim10-1 inh 42.2 | tim10-1 confirm inactive
CCCCCCOc1ccc(N2C(=O)CC(N3CCN(CCN=CC4C(=O)CC(C)(C)CC4=O)CC3)C2=O)cc1 (stereo unspecified)	tim10-1 inh 43 | tim10-1 confirm 41
CC1CCN(C(=O)CCc2ccc(Oc3cc([N+](=O)[O-])cc([N+](=O)[O-])c3)cc2)CC1	tim10-1 inh 51 | tim10-1 confirm 41
COc1cnc(-c2ccccn2)nc1Sc1ccc(Cl)cc1	tim10-1 inh 43 (no result: PfHsp90 set2) | tim10-1 confirm inactive
CCOc1ccccc1OCC(=O)Nc1nc2ccccc2[nH]1	none
CC(=O)Nc1ccc(N2S(=O)(=O)c3ccccc3S2(=O)=O)cc1	tim10-1 inh 41 | tim10-1 confirm inactive
C=C1C(=O)C23C(O)C1CCC2C12CCCC(C)(COC(C)=O)C1C(O)C3(O)OC2 (stereo unspecified)	none (no result: TIM10 inh, tim10-1 inh, tim23-1 inh)
CC(=O)Nc1sc2c(c1C(c1ccc(F)cc1)N1CCOCC1)CCCC2 (stereo unspecified)	none
COc1cc2c(cc1Cl)/C(=C\CCN(C)C)c1ccccc1S2	tim10-1 inh 40 | tim10-1 confirm inactive
